The source of these data is PubChem BioAssay.

Test [1] relates to TRPC4 beta (transient receptor potential cation channel C4), mouse. Briefly: TRPC4 cation channel opening, retest – cell-based, Fluo4 calcium, HEK293 TRPC4beta/mu-opioid, duplicates, 10 µM, confirmation (AID 2426;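 active = fluorescence ratio normalized to control raised more than 50% in primary screen plus both repeat runs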). The settings on record: Fluo4 calcium fluorescence, at 10 µM; stronger effect = higher value.
In test [2] the test system is transient receptor potential cation channel C4 beta (TRPC4), mouse. As to the kind of experiment: TRPC4 cation channel opening, second retest – cell-based, second round, Fluo4, HEK293 TRPC4beta/mu-opioid, 1 µM, confirmation (AID 2461;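 active = primary screen active and over 50% activation in each of two duplicate runs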). As to conditions: Fluo4 calcium fluorescence, at 1 µM; stronger effect = higher value.
Test [3] concerns TRPC4 (transient receptor potential cation channel C4 beta), mouse. Briefly: potentiation of DAMGO EC20 TRPC4 response – cell-based, second round, Fluo-4, HEK293 TRPC4beta/mu-opioid, 1 µM, confirmation (AID 2554;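 active = primary screen hit whose fluorescence ratio, in both repeats, exceeds the weak agonist control mean by 3 SD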). The settings on record: DAMGO EC20, Fluo-4 calcium flux, at 1 µM; stronger effect = higher value.
The subject of test [4] is TRPC4 beta (transient receptor potential cation channel C4), mouse. As to the kind of experiment: potentiation of DAMGO EC20 TRPC4 response – cell-based, Fluo-4, HEK293 TRPC4beta/mu-opioid, confirmation (AID 2555;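 active = primary screen hit whose calcium fluorescence ratio, in both repeats, exceeds the weak agonist control mean by 3 SD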). As to conditions: DAMGO EC20, Fluo-4 calcium flux, at 10 µM; stronger effect = higher value.
Test [5] deals with Short transient receptor potential channel 4 (Mus musculus) (UniProt Q9QUQ5). As to the kind of experiment: blockers of DAMGO-evoked TRPC4 calcium flux – cell-based, Fluo4, HEK293 TRPC4beta/mu-opioid, confirmation (AID 2636). As to conditions: at 10 µM; stronger effect = higher value.
Short transient receptor potential channel 4 (Mus musculus), sequence (Q9QUQ5 whole entry, looked up): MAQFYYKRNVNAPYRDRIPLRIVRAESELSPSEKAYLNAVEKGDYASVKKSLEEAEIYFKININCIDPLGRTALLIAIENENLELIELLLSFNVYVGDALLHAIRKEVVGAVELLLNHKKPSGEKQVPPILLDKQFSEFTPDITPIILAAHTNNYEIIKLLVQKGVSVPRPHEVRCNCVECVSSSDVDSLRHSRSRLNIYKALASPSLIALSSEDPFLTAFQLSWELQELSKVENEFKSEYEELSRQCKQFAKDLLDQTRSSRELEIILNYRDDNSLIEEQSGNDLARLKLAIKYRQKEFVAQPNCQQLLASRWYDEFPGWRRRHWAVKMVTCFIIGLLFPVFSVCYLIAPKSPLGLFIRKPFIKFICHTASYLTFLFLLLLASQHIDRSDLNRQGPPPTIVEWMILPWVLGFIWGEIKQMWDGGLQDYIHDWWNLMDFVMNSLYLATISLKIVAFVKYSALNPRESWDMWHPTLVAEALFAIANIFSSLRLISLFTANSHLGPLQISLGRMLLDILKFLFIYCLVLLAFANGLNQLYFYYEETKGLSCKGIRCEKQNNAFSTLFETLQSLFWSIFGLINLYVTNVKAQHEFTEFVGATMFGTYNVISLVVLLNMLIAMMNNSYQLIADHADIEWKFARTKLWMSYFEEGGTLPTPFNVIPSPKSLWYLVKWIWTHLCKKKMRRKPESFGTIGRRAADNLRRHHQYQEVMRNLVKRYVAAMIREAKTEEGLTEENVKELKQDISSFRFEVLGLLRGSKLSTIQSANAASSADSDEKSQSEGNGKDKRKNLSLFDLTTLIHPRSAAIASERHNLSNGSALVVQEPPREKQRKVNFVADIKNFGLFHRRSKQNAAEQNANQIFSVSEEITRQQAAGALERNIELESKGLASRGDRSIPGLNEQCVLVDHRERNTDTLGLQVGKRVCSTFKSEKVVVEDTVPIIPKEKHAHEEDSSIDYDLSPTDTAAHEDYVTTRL
For test [6] the target is unchanged. Briefly: blockers of DAMGO-evoked TRPC4 calcium flux – cell-based, second round, Fluo4, HEK293 TRPC4beta/mu-opioid, 1 µM, confirmation (AID 2637;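 active = calcium signal ratio cut to more than 3 SD under the fully stimulated control mean yet still positive, in both repeats and the primary screen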;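 as to inhibition: percent of integrated ratio relative to wells lacking test compound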). The settings on record: at 1 µM; stronger effect = higher value. For orientation: Calcium assays in cells follow changes in intracellular calcium, usually with a dye or a luminescent sensor.
Test [7] has the same target. As to the kind of experiment: calcium entry via TRPC4 opening agents – cell-based, HEK293 TRPC4/mu-opioid, Fluo-4 calcium, dose response (AID 434937;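 active = primary screen activator hit with a dose response curve and TRPC4 channel activation at any tested dose; inactive = no activation, no dose response, or not a primary hit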).
Test [8] shares this target. Briefly: potentiation of DAMGO-evoked TRPC4 calcium signal – cell-based, HEK293 TRPC4/mu-opioid, Fluo-4 calcium, EC20 DAMGO, dose response (AID 434941;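 active = earlier screen potentiator hit that boosts the TRPC4 ion channel at some dose, with a dose response; inactive = no potentiation, no dose response, or not a prior hit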;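 also: calcium entry triggered by an EC20 dose of DAMGO at the co-expressed mu-opioid receptor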).
Test [9] has as its target Short transient receptor potential channel 6 (Mus musculus) (UniProt Q61143). Briefly: TRPC6 blockade by TRPC4 inhibitor hits – cell-based, HEK293, membrane potential dye, duplicate, selectivity assay for TRPC4 inhibitor project, confirmation (AID 434948;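 active = active in primary screen and both duplicates, each dropping signal beyond three positive-control SD with fluorescence still positive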). The settings on record: HEK293 TRPC6, membrane potential dye fluorescence, at 10 µM, stimulated with maximal-effect acetylcholine; stronger effect = higher value.

The target is the same in test [10]. As to the kind of experiment: TRPC6 opening by TRPC4 activator hits – cell-based, HEK293, membrane potential dye, duplicate, selectivity assay for TRPC4 activator project, confirmation (AID 434950;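 active = membrane potential signal rise above negative control mean plus 3 SD in both duplicates, also active in the earlier TRPC4 screen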). The settings on record: HEK293 TRPC6, membrane potential fluorescence, at 10 µM; activation: stronger effect = higher value; outcome: activation.
Test [11] shares this target. Briefly: positive modulators of mouse TRPC6 channel – HEK293 cells, membrane potential dye, duplicate, selectivity assay for TRPC4 potentiator project, confirmation (AID 434952;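 active = compound raising the membrane signal above positive-control mean plus 3 SD in both repeats, and a primary screen hit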). The settings on record: HEK293 TRPC6, membrane potential dye fluorescence, at 10 µM, maximal acetylcholine added after compound; stronger effect = higher value.
Test [12] addresses Short transient receptor potential channel 4 (Mus musculus) (UniProt Q9QUQ5). As to the kind of experiment: calcium flux activators in TRPC4/5HT1a cells, counter-screen for TRPC4 activator project, cell-based, second counter screen, HEK293 TRPC4/5HT1a, Fluo-4 (AID 434977;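 active = calcium signal rise above buffer-control mean plus 5 SD in both duplicates, and also a hit in the primary screen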;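 as to activation: plate controls were assay buffer for no effect and maximal serotonin response for full effect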). As to conditions: Fluo-4 calcium flux, at 10 µM; stronger effect = higher value.
A short description of test [13]: serotonin-gated TRPC4 signal block – cell-based, second counter screen, HEK293 TRPC4/5HT1a, Fluo-4, counter-screen for TRPC4 inhibitor project, confirmation (AID 434978;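 active = primary screen active whose calcium signal fell more than 3 SD beyond the full-serotonin control mean in both duplicate plates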). As to conditions: Fluo-4 calcium flux, at 10 µM, serotonin added to trigger calcium flux; stronger effect = higher value.
The test system of test [14] is TRPC4 (mouse), co-expressed with 5HT1a in HEK293. Briefly: enhancement of serotonin-evoked TRPC4 response – cell-based, second counter screen, HEK293 TRPC4/5HT1a, Fluo-4, counter-screen for TRPC4 potentiator project, confirmation (AID 434979;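 active = signal rise over 3 SD above mean of control wells given weak agonist, in both repeats and first screen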). The settings on record: Fluo-4 calcium flux, at 10 µM, serotonin added at its EC20 dose; stronger effect = higher value. A general note: The purpose of a counterscreen is to sort out artefacts and off-target activity.

A short description of test [15]: nonspecific calcium rise without TRPC4 – cell-based, HEK293 mu-opioid receptor line, counter-screen for TRPC4 activator project, confirmation (AID 449723;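 active = hit in primary screen, with calcium signal over 5 SD above buffer well mean in both duplicates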;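 also: counter screen cells carry the mu-opioid receptor alone and lack TRPC4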). The settings on record: HEK293 mu-opioid cells, Fluo-4 calcium fluorescence, at 10 µM; stronger effect = higher value.
The nature of test [16]: nonspecific potentiation of DAMGO calcium response – cell-based, HEK293 mu-opioid receptor line, counter-screen for TRPC4 allosteric potentiator project, confirmation (AID 449724;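 active = calcium signal rise more than 3 SD above the low-dose agonist control mean, in both duplicate plates and the primary screen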;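 also: HEK293 cells carrying mu-opioid receptor only with no TRPC4 channel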). As to conditions: HEK293 mu-opioid receptor cells, Fluo-4 calcium flux, at 10 µM, compound added before EC20 DAMGO stimulus; stronger effect = higher value.
Test [17] is described as follows: nonspecific flux increase, KCNQ1-free cells – parental CHO cells, counter-screen for KCNQ1 potentiator project (AID 493006;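 active = duplicate-averaged activation above buffer control mean plus 5 SD of those controls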;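 as to activation: fluorescence ratio of max minus min over baseline after K+ and Tl+ depolarization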). The settings on record: parental CHO-K1 cells, FluxOR thallium flux, at 10 µM; stronger effect = higher value.
For test [18], the target named is Potassium voltage-gated channel subfamily KQT member 1 (Homo sapiens) (UniProt P51787). Briefly: enhancement of KCNQ1 channel thallium flux – FluxOR thallium flux, CHO cells, duplicates, confirmation (AID 493007;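 active = potentiation averaged over duplicate wells exceeding buffer-only control mean by more than 3 SD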;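 as to outcome: cells depolarized by a potassium plus thallium sulfate stimulus after compound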;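 as to potentiation: 0% = buffer-only wells and 100% = R-L3 activator control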). As to conditions: KCNQ1 cell line, FluxOR thallium flux fluorescence, at 10 µM; stronger effect = higher value, % of reference activator effect, buffer zero.
Potassium voltage-gated channel subfamily KQT member 1 (Homo sapiens), sequence (P51787 whole entry, looked up): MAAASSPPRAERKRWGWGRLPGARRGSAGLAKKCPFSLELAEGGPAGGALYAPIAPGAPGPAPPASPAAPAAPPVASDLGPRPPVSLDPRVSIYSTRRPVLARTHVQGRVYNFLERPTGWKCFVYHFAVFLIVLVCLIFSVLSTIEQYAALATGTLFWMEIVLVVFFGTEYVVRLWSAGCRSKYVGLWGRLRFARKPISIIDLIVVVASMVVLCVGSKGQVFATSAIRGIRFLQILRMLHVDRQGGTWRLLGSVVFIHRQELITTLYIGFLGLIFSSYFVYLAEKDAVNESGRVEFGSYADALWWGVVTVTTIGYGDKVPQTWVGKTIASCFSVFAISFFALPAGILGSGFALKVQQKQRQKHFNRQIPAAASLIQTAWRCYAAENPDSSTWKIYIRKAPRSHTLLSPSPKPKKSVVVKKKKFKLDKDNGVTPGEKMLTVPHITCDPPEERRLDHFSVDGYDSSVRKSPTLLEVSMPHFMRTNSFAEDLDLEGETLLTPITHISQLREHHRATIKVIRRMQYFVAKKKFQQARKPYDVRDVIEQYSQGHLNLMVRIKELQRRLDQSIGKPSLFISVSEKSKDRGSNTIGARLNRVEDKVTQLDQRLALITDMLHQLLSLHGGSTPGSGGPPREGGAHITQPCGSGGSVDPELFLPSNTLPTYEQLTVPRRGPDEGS
In test [19] the target is Potassium voltage-gated channel subfamily KQT member 2 (Rattus norvegicus) (UniProt O88943). As to the kind of experiment: KCNQ2 thallium flux enhancement – KCNQ2-CHO-K1 cells, selectivity assay for KCNQ1 potentiator project (AID 493009;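 active = mean duplicate potentiation above the buffer control mean plus 5 SD of buffer wells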;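 also: assay conditions were tuned for KCNQ1 rather than KCNQ2 modulators; signal is max minus min fluorescence divided by baseline after thallium stimulus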). The settings on record: FluxOR thallium flux fluorescence, at 10 µM; stronger effect = higher value, scaled: buffer 0, activator control 100.
Potassium voltage-gated channel subfamily KQT member 2 (Rattus norvegicus), sequence (O88943 whole entry, looked up): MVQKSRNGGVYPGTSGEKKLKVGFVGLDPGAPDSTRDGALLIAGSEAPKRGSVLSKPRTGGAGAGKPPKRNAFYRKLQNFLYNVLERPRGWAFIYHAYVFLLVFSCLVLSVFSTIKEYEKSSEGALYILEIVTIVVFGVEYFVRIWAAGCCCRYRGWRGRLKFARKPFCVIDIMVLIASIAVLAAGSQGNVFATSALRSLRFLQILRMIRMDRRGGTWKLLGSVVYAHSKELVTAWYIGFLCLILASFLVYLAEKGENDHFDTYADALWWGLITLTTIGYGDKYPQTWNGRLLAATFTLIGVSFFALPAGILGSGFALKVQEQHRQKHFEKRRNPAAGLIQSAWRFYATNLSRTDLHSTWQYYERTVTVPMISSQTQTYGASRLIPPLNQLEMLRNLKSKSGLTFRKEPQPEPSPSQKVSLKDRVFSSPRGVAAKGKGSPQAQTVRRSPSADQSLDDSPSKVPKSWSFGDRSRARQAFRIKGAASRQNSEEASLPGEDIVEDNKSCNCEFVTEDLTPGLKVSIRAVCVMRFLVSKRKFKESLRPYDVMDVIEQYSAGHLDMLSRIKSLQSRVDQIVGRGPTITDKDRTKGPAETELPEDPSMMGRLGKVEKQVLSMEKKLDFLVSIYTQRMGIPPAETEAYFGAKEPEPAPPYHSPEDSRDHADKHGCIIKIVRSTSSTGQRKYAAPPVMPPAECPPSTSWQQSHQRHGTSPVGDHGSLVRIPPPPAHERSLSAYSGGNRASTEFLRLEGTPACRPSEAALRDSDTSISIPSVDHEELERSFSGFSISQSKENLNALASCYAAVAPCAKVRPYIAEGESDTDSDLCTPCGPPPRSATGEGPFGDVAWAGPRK

For some of these results: Results with a measured potency or affinity are listed apart. Active and inactive are the calls of the source.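 The calls were made as follows, unless noted: active = calcium signal cut by more than 3 SD below the full-agonist control yet still positive, in both repeats and the earlier primary screen; inactive = the rest.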

Short transient receptor potential channel 6 (Mus musculus), sequence (Q61143 whole entry, looked up): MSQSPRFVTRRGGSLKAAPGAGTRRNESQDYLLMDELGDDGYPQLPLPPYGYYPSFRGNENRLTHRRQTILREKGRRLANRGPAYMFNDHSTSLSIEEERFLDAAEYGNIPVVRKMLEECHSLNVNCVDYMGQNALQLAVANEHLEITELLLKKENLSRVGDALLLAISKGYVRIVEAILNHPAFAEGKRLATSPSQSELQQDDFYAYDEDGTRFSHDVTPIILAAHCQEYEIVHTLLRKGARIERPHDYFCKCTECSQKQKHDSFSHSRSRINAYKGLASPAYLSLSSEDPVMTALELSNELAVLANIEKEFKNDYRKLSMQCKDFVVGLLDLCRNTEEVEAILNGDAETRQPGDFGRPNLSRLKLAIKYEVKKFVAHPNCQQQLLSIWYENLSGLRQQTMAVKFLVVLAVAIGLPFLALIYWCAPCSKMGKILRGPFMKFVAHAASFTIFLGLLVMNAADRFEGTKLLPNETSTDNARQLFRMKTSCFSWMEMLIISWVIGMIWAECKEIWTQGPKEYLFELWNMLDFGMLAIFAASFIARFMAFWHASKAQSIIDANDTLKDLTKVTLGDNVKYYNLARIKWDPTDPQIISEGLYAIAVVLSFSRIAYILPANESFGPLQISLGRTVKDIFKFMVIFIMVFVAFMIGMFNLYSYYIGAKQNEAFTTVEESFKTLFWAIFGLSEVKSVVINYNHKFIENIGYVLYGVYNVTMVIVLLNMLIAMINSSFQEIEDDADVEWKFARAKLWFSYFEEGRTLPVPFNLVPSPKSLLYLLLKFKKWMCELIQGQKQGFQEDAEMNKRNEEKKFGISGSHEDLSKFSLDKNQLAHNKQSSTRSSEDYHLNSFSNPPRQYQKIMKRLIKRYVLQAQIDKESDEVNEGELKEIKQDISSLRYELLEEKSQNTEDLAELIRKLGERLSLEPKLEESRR

For orientation: inhibition means the drop in the measured response relative to a control, in per cent. For the compound `CC(=O)C1=C(S(=O)(=O)c2ccc(C)cc2)CS(=O)(=O)C1`, the outcome in test [1], in test [2], in test [3], in [4], in test [7] and in test [8] was inactive. For the same compound, the compound was classed as inactive in [9], in test [10], in test [11], in test [12], in test [14] and in [15]. Also, the outcome in test [16], in test [17] and in [18] was inactive. Moreover, the inhibition in test [5] was 74% (active); in [6], 39% (active); in [13], 12.2% (active). Besides, the potentiation in [19] is 200% (active).
Consider `O=Cc1cc(N=Nc2ccccc2Cl)ccc1O`, for which the result in [1], in [2], in test [3], in test [4], in test [6] and in test [7] was inactive. The outcome in test [8], in test [9], in test [10], in test [11], in test [12] and in test [14] was inactive. Moreover, the result in [15] and in test [16] was inactive. Also, the inhibition in test [5] is 91% (active); in [13], 30.2% (active). For the same compound, in [17], the activation was 237% (active). Moreover, the potentiation in test [18] was 81% (active); in test [19], 248% (active).
Regarding `COc1cc(CNC2CCCC2)cc(Cl)c1OCc1ccc(F)cc1`, the result in test [1], in [2], in test [3], in [4], in test [6] and in test [7] was inactive. In addition, the outcome in test [8], in test [9], in [10], in test [11], in test [12] and in test [14] was inactive. The result in test [15] and in test [16] was inactive. Besides, the inhibition in test [5] is 82% (active); in test [13], 37.5% (active).
Regarding `Cc1ccccc1Cn1c(=N)n(CC(O)c2ccco2)c2ccccc21` (configuration not stated), the result in [1], in test [2], in test [3], in test [4], in test [7] and in [8] was inactive. Moreover, the compound was called inactive in test [9], in [10], in [11], in test [12], in test [14] and in test [15]. The outcome in [16] was inactive. Further, the inhibition in [5] is 89% (active); in [6], 58% (active); in [13], 33.6% (active).
`Cc1ccc(OCC(=O)NNC(=S)NC(=O)c2ccc(Br)o2)c(C)c1`: the result in [1], in [2], in test [3], in test [4], in [6] and in [7] was inactive. Further, the outcome in test [8], in test [9], in test [10], in test [11], in [14] and in [15] was inactive. For the same compound, the result in test [16] was inactive. For the same compound, the inhibition in test [5] was 65% (active); in test [13], 21.6% (active). The activation in test [12] was 18.1% (active); in test [17] it was 198% (active). In addition, the potentiation is 106% (active) in test [18] and 328% (active) in test [19].
Turning to `CCCc1nc2oc3c(NCCN(C)C)ncnc3c2c2c1CCCC2`, the outcome in test [1], in [2], in [3], in test [4], in test [7] and in test [8] was inactive. Moreover, the result in test [9], in test [10], in [11], in [12], in [14] and in test [15] was inactive. Also, the outcome in [16], in [17], in test [18] and in [19] was inactive. The inhibition in test [5] is 86% (active); in test [6], 37% (active); in [13] it was 13.5% (active).
As to `Cc1cc(C)cc(N/C(N)=N/c2nc(C)cc(C)n2)c1`, the outcome in test [1], in test [2], in test [3], in test [4], in test [6] and in test [7] was inactive. The outcome in test [8], in test [9], in [10], in test [11], in [12] and in [14] was inactive. Besides, the outcome in test [15], in [16], in test [17], in test [18] and in test [19] was inactive. The inhibition in [5] was 100% (active); in test [13] it was 30.2% (active).
